# Bioassay records: PubChem, National Center for Advancing Translational Sciences (NCATS)
# SMN2 splice up: qHTS Assay for Enhancers of SMN2 Splice Variant Expression; Potency, µM (titrated, usually from 46.1 µM), inactives show at the highest dose activity change, positive = activation, actives largely listed as activators; HEK293 SMN2-luciferase splicing reporter, luminescence, 30-36 h; 2.8% of 210,000 active; further: % of control where 0% means no effect; nearly all actives have a fitted effect of over 55% in size
#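 qHTS luciferase splicing reporter: luminescence rises when SMN2 exon 7 is included in transfected HEK293 cells. Compound exposure lasted 30-36 h at 37C, with 4.5 mM final sodium butyrate as control, followed by a ONE-Glo read.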
# FLuc counter: qHTS profiling assay for firefly luciferase inhibitor/activator using purifed enzyme and Km concentrations of substrates (counterscreen for miR-21 project); Luciferin 4-monooxygenase (Photinus pyralis), P08659; purified FLuc, Km substrates, luminescence inhibition; Potency, µM (top dose mostly 57.5 µM), for the others: at the highest dose activity change, negative = inhibition, hits mostly inhibitors; 6.9% of 360,000 active;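 further: plate controls were vehicle for no effect and reference inhibitor for full effect; nearly all actives have a fitted effect of over 55% in size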
# Target sequence (P08659 whole entry, looked up): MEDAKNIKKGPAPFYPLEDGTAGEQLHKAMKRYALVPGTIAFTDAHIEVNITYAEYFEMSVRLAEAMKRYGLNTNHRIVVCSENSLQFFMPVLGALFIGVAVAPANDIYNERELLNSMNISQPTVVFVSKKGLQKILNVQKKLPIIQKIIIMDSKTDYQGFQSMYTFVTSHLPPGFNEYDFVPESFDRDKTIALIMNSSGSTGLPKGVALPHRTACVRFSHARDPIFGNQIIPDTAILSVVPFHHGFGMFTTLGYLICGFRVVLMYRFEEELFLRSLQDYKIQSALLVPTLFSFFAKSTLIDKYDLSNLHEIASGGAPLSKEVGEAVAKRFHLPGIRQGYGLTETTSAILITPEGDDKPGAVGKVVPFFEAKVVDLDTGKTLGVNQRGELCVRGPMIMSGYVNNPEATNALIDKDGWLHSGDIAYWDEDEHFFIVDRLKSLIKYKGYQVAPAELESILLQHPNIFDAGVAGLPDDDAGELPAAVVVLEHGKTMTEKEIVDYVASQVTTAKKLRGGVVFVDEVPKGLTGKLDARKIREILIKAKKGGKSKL
#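 Purified P. pyralis luciferase (10nM final) with 10uM D-luciferin and 10uM ATP (Km levels) in 50mM Tris acetate pH 7.5, 10mM Mg acetate, 0.01% Tween-20, 0.05% BSA; qHTS 6-point titration, ~60 µM downward; luminescence read.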
# ELG1 DNA repair: qHTS screen for small molecules that inhibit ELG1-dependent DNA repair in human embryonic kidney (HEK293T) cells expressing luciferase-tagged ELG1 | HEK293T ELG1-luciferase reporter, luminescence, 16 h; DNA damage induced by 5-fluorouridine | Potency, µM (titrated, usually from 46.1 µM), for inactives: at the highest dose activity change, negative = inhibition, usual class: inhibitors | 2.3% of 330,000 active | AID 504467, 2011; further: on the % scale 0 is the no-effect control and ±100 the full control effect; nearly all actives have a fitted effect of over 55% in size
#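 Luminescence from the luciferase reporter, measured 30 min after ONE-Glo reagent at room temperature, was the read-out. Beforehand, 2,000 cells per well were exposed for 16 hr at 37 °C to 5-fluorouridine together with compound or vehicle.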
# Rab9 promoter act: qHTS Assay for Rab9 Promoter Activators | Huh7 Rab9 promoter-luciferase reporter, luminescence, 24 h | Potency, µM (doses to about 9.22 µM), for inactives: at the highest dose activation, negative = inhibition, actives largely listed as activators | 2.8% of 320,000 active | AID 485297, 2010; further: % of control where 0% means no effect; nearly all actives have a fitted effect of over 60% in size
#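 Huh7 cells stably carrying Rab9 promoter–luciferase reporter, plated 1500 cells/well, compound added after 2 h and incubated 24 h at 37 °C; luciferase luminescence then read after 10 min with detection reagent.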
# NPC1 promoter act: qHTS Assay for NPC1 Promoter Activators | Huh7 NPC1 promoter luciferase reporter, 24 h | Potency, µM (series often up to 9.22 µM), for the others: at the highest dose activation, hits mostly activators | 2.4% of 320,000 active | AID 485313, 2010; further: % of control where 0% means no effect; nearly all actives have a fitted effect of over 60% in size
#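 Huh7 reporter cells (NPC1 promoter driving luciferase) are dosed with compound for 24 h at 37 °C, 5% CO2; luciferase detection reagent is then added and luminescence measured after 10 min at ambient temperature.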
# ELG1 genotoxic: qHTS screen for small molecules that induce genotoxicity in human embryonic kidney (HEK293T) cells expressing luciferase-tagged ELG1. HEK293T ELG1-luciferase reporter, luminescence, 16 h. Potency, µM (titrated, usually from 46 µM), inactives show top-dose activity change, positive = activation, hits mostly activators. 1.3% of 330,000 active. AID 504466, 2011; further: % of control where 0% means no effect; nearly all actives have a fitted effect of over 60% in size
#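 DMSO vehicle served as control against compound-treated ELG1-luciferase HEK293T cells; exposure lasted 16 hr at 37 °C and 5% CO2, followed by ONE-Glo luminescence detection after 30 min.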
# Numbers without * were called inactive; ? = inconclusive; / = no result shown. Sampled rows, rich in hits. Any-hit rate of the full collection: about 9.2%. The call rests on the fitted dose curve; in most records, active means well fitted curve in the direction sought with a large enough effect; inconclusive means small, poorly fitted or top-dose-only effect, or another doubt; inactive means no such curve, though single readings can be large; an effect the other way counts as inactive or inconclusive. Potency means the concentration at half of the fitted maximal effect.
SMILES,SMN2 splice up,FLuc counter,ELG1 DNA repair,Rab9 promoter act,NPC1 promoter act,ELG1 genotoxic
CCOc1ccc(NC(=O)Nc2cccc(C)n2)cc1,28%,?,?,2.5µM*,3.5µM*,16%
O=C(NCc1ccc2c(c1)OCO2)c1cnc2n(c1=O)CCS2,7%,-1%,13%,-6%,3%,-1%
O=C(NCCc1c[nH]c2ccccc12)c1cnc2sccn2c1=O,14µM*,15µM*,?,4.5µM*,3.5µM*,8.2µM*
CC(=O)c1ccc(NC(=S)NCCc2cccc(Cl)c2)cc1,13µM*,-22%,?,2.8µM*,?,?
CCOc1ccc(N2CC(c3nc4ccccc4n3CCCOc3ccccc3)CC2=O)cc1 (stereo not drawn),-22%,?,/,/,/,/
O=C(Nc1cccc(NC(=O)c2cccs2)c1)c1cccnc1,3%,?,?,-1%,-1%,-7%
COc1ccc(C(=O)NCC(=O)OCCCOC(=O)CNC(=O)c2ccc(OC)c(OC)c2)cc1OC,/,-1%,-3%,-1%,-2%,5%
Cc1ccc(C(=O)Nc2nc(=O)n(C(=O)C3CC3)s2)cc1,19%,19µM*,-2%,-6%,1%,0%
Cc1ccccc1NC(=O)NCCc1ccc(Cl)cc1,1%,1%,-9%,14%,-3%,1%
CN(C(=O)CSc1nnc2[nH]c(=O)cc(-c3ccccc3)n12)c1ccccc1,/,19µM*,/,/,/,/
Cc1cccc(-c2noc(CCC(=O)NCCc3ccccc3)n2)c1,/,-2%,1%,-7%,-5%,-2%
O=c1cc(-c2ccccc2)nc2c(-c3ccccc3)c(C(F)(F)F)[nH]n12,/,?,?,-8%,-1%,-12%
O=C(N/N=C\c1cccnc1)c1ccc(Cl)s1,/,13µM*,?,16%,1%,?
Oc1ccccc1-c1cc(C(F)(F)F)[nH]n1,/,-10%,-21%,1%,-4%,-6%
O=C1N[C@@H](Cc2ccccc2)COC(=O)[C@@H](Cc2ccc(F)cc2)CC/C=C/C[C@@H]1CC(=O)N(CCO)Cc1ccccc1,/,/,?,/,/,-5%
CC(C)(C)[C@@H]1COC(=O)[C@H](Cc2ccc(F)cc2)CC/C=C\C[C@@H](CC(=O)N(CCO)Cc2ccccc2)C(=O)N1,/,/,-7%,/,/,-5%
CCCC(=O)Nc1cccc(-c2nc3ncccc3o2)c1,3.5µM*,6%,/,/,/,/
CCOc1ccc(NC(=O)c2ccc(CNc3c(N4CCCC4)c(=O)c3=O)cc2)cc1,/,13µM*,13%,6%,-4%,4%
CC(C)(C)NC(=O)CN(Cc1ccco1)C(=O)CCC(=O)Nc1nccs1,/,-2%,-2%,-1%,-1%,-1%
O=C(COc1ccc(C(=S)N2CCOCC2)cc1)Nc1ccccc1C(F)(F)F,/,0%,-4%,-7%,-5%,0%
COc1ccc2sc3ccccc3c(=O)c2c1,15%,6.7µM*,?,?,?,?
O=C1/C(=C\c2ccc(O)cc2)SC(=S)N1Cc1ccccc1,/,-19%,3%,-2%,0%,1%
O=C(O)c1ccc(-c2nnc(-c3cccc(Br)c3)o2)cc1,/,11µM*,?,1.6µM*,1.4µM*,?
COc1ccc(C(=O)Nc2nc(CC(=O)NCc3ccc(F)cc3)cs2)cc1,/,?,?,?,24%,-9%
COc1ccc(S(=O)(=O)Nc2ccccc2C(=O)Nc2nc(-c3ccc(F)cc3)cs2)cc1OC,-64%,?,15µM*,-6%,-5%,-8%
Nc1nc(NC(=O)c2ccccc2)nn1-c1ccccc1,?,?,?,28%,23%,?
CCOC(=O)c1cc(-c2ccc(OC(F)F)cc2)nc2nc(SC)[nH]c(=O)c12,/,6µM*,?,-4%,1%,-4%
